The full list was thinned out, with hits kept by preference.
BJeLR viability: compounds reducing viability of BJeLR cells. BJeLR fibroblasts viability, CellTiterGlo ATP luminescence, 48 h; HRASV12, hTERT and SV40 LT/ST transformed. viability loss activity score, % (no concentration beside the values). 0.64% of 30,000 active; in the data active = viability loss activity score above about 50%;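 also: higher score means fewer live cells and less ATP luminescence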
Shh pathway inh: Sonic Hedgehog pathway inhibition; Shh-LIGHT2 Gli-luciferase reporter, 30 h; inhibition, % (concentration not given with the values); 2.1% of 22,000 active; AID 2313;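 active = mean inhibition across valid replicates above about 65%, limit read from the data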;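 also: pathway switched on by Shh-conditioned medium diluted 1 in 25 in low serum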
Large screens that a line does not name were inactive.

COc1cc(-c2ccccn2)nc(/C=N/O)c1S(C)=O (configuration not stated)	Shh pathway inh 83 (no result: BJeLR viability)
COc1cccc(-c2cc(C(F)(F)F)n3ncc(C(=O)N(C)CCc4ccccn4)c3n2)c1	none (no result: Shh pathway inh)
CCCN(CCC)C(=O)c1cn(C)c2ccc(S(=O)(=O)N(CC)CC)cc2c1=O	none (no result: Shh pathway inh)
CCc1nc(N)nc(N)c1-c1ccc(Cl)cc1	BJeLR viability 77.2
C[C@@H]1CCCCO[C@H](CN(C)C(=O)CCCN(C)C)[C@@H](C)CN([C@H](C)CO)C(=O)c2cc(NC(=O)CCC(F)(F)F)ccc2O1	Shh pathway inh 77 (no result: BJeLR viability)
C=C(CO)C(=O)O[C@H]1CC(=C)[C@@H]2CC(=O)[C@H](C)[C@@H]2[C@H]2OC(=O)C(=C)[C@@H]21	BJeLR viability 68.6
C[C@H]1CN([C@@H](C)CO)C(=O)c2cccc(NC(=O)NC3CCCCC3)c2O[C@H]1CN(C)S(=O)(=O)c1ccc(F)cc1	Shh pathway inh 103
CCOC(=O)c1sc2sc(C(=O)OCC)c(-c3ccc(Cl)cc3)c2c1N	none
Cc1nc2ccc(NC(=O)N3CC4(C)CC3CC(C)(C)C4)cc2nc1C (configuration not stated)	none (no result: Shh pathway inh)
CC1=C(/C=C/C(C)=C/C=C/C(C)=C\C(=O)O)C(C)(C)CCC1	Shh pathway inh 82.4
C[C@H]1CC[C@@H]2[C@@H](C(=O)c3c(O)c([C@]4(O)CC[C@@H](O)[C@H]5O[C@H]54)cn(O)c3=O)[C@@H](C)C=C[C@H]2C1	BJeLR viability 52.9, Shh pathway inh 93.9
CCCCN(C)c1ncnc2c1sc1nc3c(cc12)COC(C)(C)C3	none (no result: Shh pathway inh)
C[C@@H]1CCCCO[C@@H](CN(C)C(=O)Nc2ccc3c(c2)OCO3)[C@@H](C)CN([C@H](C)CO)C(=O)c2cc(NC(=O)Cc3ccccc3)ccc2O1	none (no result: BJeLR viability)
O=C1CC(c2ccccc2)Oc2ccccc21 (configuration not stated)	none
Cc1ccc(S(=O)(=O)N(C)C[C@@H]2Oc3c(NC(=O)NC4CCCCC4)cccc3C(=O)N([C@@H](C)CO)C[C@@H]2C)cc1	Shh pathway inh 100
Cc1ccc(S(=O)(=O)Nc2cccc3c2O[C@H](CN(C)CC2CCCCC2)[C@@H](C)CN([C@@H](C)CO)C3=O)cc1	none
CCOc1ccc(S(=O)(=O)NCc2ccccc2)cc1-c1nc2c(C(C)(C)C)nn(C)c2c(=O)[nH]1	Shh pathway inh 79
C[C@@H]1CCCCO[C@H](CN(C)Cc2ccccc2)[C@@H](C)CN([C@H](C)CO)C(=O)c2cc(NC(=O)Nc3ccccc3)ccc2O1	none (no result: BJeLR viability)
CC(=C/C(=O)O)/C=C/c1ccccc1	none (no result: Shh pathway inh)
C[C@@H]1CN([C@@H](C)CO)C(=O)c2cccc(NC(=O)Nc3ccc4c(c3)OCO4)c2O[C@@H]1CN(C)S(=O)(=O)c1ccc(Cl)cc1	none
COc1ccc(/C=c2/[nH]/c(=C\C(=O)c3ccccc3)c(=O)[nH]c2=O)cc1OC	none (no result: Shh pathway inh)
C[C@H](CO)N1C[C@H](C)[C@H](CN(C)S(=O)(=O)c2ccc(Cl)cc2)Oc2c(NC(=O)NC3CCCCC3)cccc2C1=O	Shh pathway inh 122
CC1CN(S(=O)(=O)c2cccc(C(=O)O)c2)CC(C)O1 (configuration not stated)	none
CC(CNc1ccccc1)C(=Nc1ccccc1)Nc1ccccc1 (configuration not stated)	none
CC1CCC2(NC1)OC1CC3C4CC=C5CC(O[C@@H]6O[C@H](CO)[C@@H](O[C@@H]7O[C@@H](C)[C@H](O)[C@@H](O)[C@H]7O)[C@H](O)[C@H]6O)CCC5(C)C4CCC3(C)C1C2C (some centres not stated)	none
COC(=O)/C=C/S(=O)(=O)c1ccc(NC(C)=O)cc1	Shh pathway inh 94.4
COc1ccc(CNC(=O)CCn2c(=O)[nH]c3ccccc3c2=O)cc1	none (no result: Shh pathway inh)
CC(C)(C)c1cc(-c2cccs2)c(C#N)c(SCC(=O)Oc2ccccc2)n1	Shh pathway inh 65.0
Cc1cc[n+](Cc2ccccn2)c(N)c1	none
O=C1C(=O)C(C2CCC(c3ccc(Cl)cc3)CC2)C(=O)c2ccccc21 (configuration not stated)	none
C[C@H]1CN([C@@H](C)CO)C(=O)c2cccc(NC(=O)NC3CCCCC3)c2O[C@@H]1CN(C)S(=O)(=O)c1ccc(Cl)cc1	none
CC(=O)Nc1ccc(Nc2c3c(c(C#N)c4nc5ccccc5n24)CCCC3)cc1	none (no result: Shh pathway inh)
C/C(=N\O)C(C)(C)Nc1cc(C(F)(F)F)cc(C(F)(F)F)c1	none (no result: Shh pathway inh)
C[C@H](CO)N1C[C@H](C)[C@@H](CN(C)S(=O)(=O)c2ccc(Cl)cc2)Oc2c(NC(=O)c3ccncc3)cccc2C1=O	none
Cn1cc(C2=C(c3cn(CCCSC(=N)N)c4ccccc34)C(=O)NC2=O)c2ccccc21	BJeLR viability 56
Cc1cc(C)n2nc(SCCC(=O)NCc3c(F)cc(F)cc3F)nc2n1	none (no result: Shh pathway inh)
Cc1cccc(NC(=S)N(CCN2CCCCCC2)Cc2cccs2)c1	none (no result: Shh pathway inh)
C[C@H]1CN([C@@H](C)CO)C(=O)c2cccc(NS(=O)(=O)c3ccccc3)c2O[C@@H]1CN(C)Cc1ccc(Cl)c(Cl)c1	none
CCOC(=O)N1CCC(n2c(SCC(=O)NC(C)CC)nc3ccccc3c2=O)CC1 (configuration not stated)	none (no result: Shh pathway inh)
N#Cc1c(SCc2ccccc2F)nc(C(F)(F)F)c2c1CCC2	none (no result: Shh pathway inh)
Cc1ccc(S(=O)(=O)N[C@@H](Cc2ccccc2)C(=O)CCl)cc1	Shh pathway inh 95
Cc1cc(C)nc(NC(N)=NCc2ccccc2Cl)n1	BJeLR viability 77.2 (no result: Shh pathway inh)
O=C(CN1C(=O)N(c2ccc(Cl)cc2)S(=O)(=O)c2ccccc21)N1CCCc2ccccc21	none (no result: Shh pathway inh)
CCCC(=O)N1c2ccccc2NC2=C(C(=O)CCC2)C1c1ccc(OC)c(OC)c1 (configuration not stated)	none (no result: Shh pathway inh)
CC1CCCC2=CC(OC2=O)C(C)(C)CCC1=O (configuration not stated)	none (no result: BJeLR viability)
Cc1cc(C)cc(Sc2ccc3nnc(-c4ccccc4)n3n2)c1	Shh pathway inh 67.2
O=C(NCCc1ccsc1)c1cnn2ccccc12	none (no result: Shh pathway inh)
CC1(C)C=Cc2c(cc3occ(-c4ccc5c(c4)OCO5)c(=O)c3c2O)O1	none
COc1ccc(S(=O)(=O)N(CCc2ccccc2)CC(=O)Nc2cccc(Cl)c2)cc1OC	none (no result: Shh pathway inh)
C[C@@H]1CN([C@@H](C)CO)C(=O)c2cccc(NC(=O)Nc3ccc(F)cc3)c2O[C@H]1CN(C)Cc1ccc(Oc2ccccc2)cc1	none
N/C(=N\O)C(=O)Nc1ccccc1	none (no result: Shh pathway inh)
N#CC1CN(CCc2ccccc2)CN(CCc2ccccc2)C1	Shh pathway inh 69
C[C@H](CO)N1C[C@H](C)[C@H](CN(C)S(=O)(=O)c2cccs2)Oc2c(NC(=O)c3ccc(-c4nccs4)cc3)cccc2C1=O	Shh pathway inh 92 (no result: BJeLR viability)
CC(C)NC(=O)N(C)C[C@H]1Oc2c(NS(=O)(=O)c3ccccc3)cccc2C(=O)N([C@@H](C)CO)C[C@@H]1C	none
COC(=O)C(C(C)C)N1C(=O)C2C3C=CC(C3)C2C1=O (configuration not stated)	none (no result: Shh pathway inh)
COc1c(-c2ccccc2)oc2c(CC=C(C)C)c3c(c(OC)c2c1=O)C=CC(C)(C)O3	none
CCOC(=O)c1cnc2c(c(C3CC3)nn2C)c1N1CCOCC1	none (no result: Shh pathway inh)
Cc1cc(C)nc(NC(=NCc2ccc(Cl)cc2)NC(=O)C(C)N2C(=O)c3ccccc3C2=O)n1 (configuration not stated)	none (no result: Shh pathway inh)
O=c1nc2s/c(=C\c3cccs3)c(=O)n2nc1Cc1ccccc1	none (no result: Shh pathway inh)
COc1ccc(-c2nnc(Nc3cccc(C(F)(F)F)c3)c3ccccc23)cc1	Shh pathway inh 87.0
COc1ccc(S(=O)(=O)N(C)C[C@H]2Oc3c(NS(C)(=O)=O)cccc3C(=O)N([C@H](C)CO)C[C@H]2C)cc1	none
Cc1cccc(NC(=O)CSc2cn(Cc3cccc(F)c3)c3ccccc23)c1C	none (no result: Shh pathway inh)
CC(C)(C)C(=O)CSc1nc(N)c(C#N)c(-c2cccs2)c1C#N	none (no result: Shh pathway inh)
CC(=O)Nc1ccc(S(=O)(=O)NC2CCCC2)cc1	none (no result: Shh pathway inh)
C[C@]12CCC3c4ccc(O)cc4CC[C@H]3C1CC[C@H]2O (some centres not stated)	none

Bioassay records as filed in PubChem.
